Source: PubChem BioAssay (The Scripps Research Institute Molecular Screening Center)
Only some compounds are listed: those with a hit (about 2.4% of all), similar ones and a draw of the others.
CHO-K1 Ca ag = counter-screen for M1 agonists: effect in parental CHO-K1 cells | Fluo-8 calcium fluorescence; scaled to maximal ATP response, vehicle zero | AID 602248 | activation, % at 3 µM | actives 0.48% (n = 360,000); in the data active means activation above about 15%;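 further: untransfected CHO-K1 host cells lacking M1 receptor as counterscreen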
CHO-K1 Ca antag = M1 antagonist counterscreen hit in parental CHO-K1 cells. ATP-induced calcium, Fluo-8 fluorescence. inhibition, % at 3 µM. actives 0.6% (n = 360,000). AID 602250;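 active means inhibition above a per-plate cutoff, the plate's mean sample inhibition plus 3 SD, cut at about 24% in these data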;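 further: 0% = DMSO plus EC80 ATP and 100% = DMSO alone without ATP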
M1 PAM = positive allosteric modulators of human M1 muscarinic receptor. P11229. CHO-K1 hM1, Fluo-8 calcium fluorescence, ACh EC20; 0% = ACh EC20, 100% = maximal ACh. activation, % at 3 µM. actives 0.088% (n = 360,000); in the data active means activation above about 19%, passing the limit was not always enough
Target sequence (P11229 whole entry, looked up): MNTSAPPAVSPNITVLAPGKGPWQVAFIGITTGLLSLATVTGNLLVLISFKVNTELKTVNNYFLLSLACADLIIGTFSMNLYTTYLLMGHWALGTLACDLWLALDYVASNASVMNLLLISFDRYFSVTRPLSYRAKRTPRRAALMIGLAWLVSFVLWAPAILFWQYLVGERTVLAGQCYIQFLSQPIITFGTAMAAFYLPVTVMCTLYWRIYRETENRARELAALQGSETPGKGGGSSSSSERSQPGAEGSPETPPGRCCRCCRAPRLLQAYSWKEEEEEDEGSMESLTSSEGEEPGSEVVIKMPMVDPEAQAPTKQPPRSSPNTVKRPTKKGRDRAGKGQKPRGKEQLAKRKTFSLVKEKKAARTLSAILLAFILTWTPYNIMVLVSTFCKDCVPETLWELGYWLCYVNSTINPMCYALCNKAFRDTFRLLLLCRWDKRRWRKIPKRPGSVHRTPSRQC
M1 ag = agonists of human M1 muscarinic receptor. P11229. CHO-K1 hM1, Fluo-8 calcium fluorescence, agonist mode; 0% DMSO, 100% acetylcholine EC100. activation, % at 3 µM. actives 0.33% (n = 360,000);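 active means activation above the run's mean compound activation plus 3 SD, cut at about 16% in these data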;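 further: peak over basal fluorescence ratio within a 140 s kinetic read after compound addition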
M1 antag = blocks human M1 muscarinic receptor; P11229; CHO-K1 hM1, Fluo-8 calcium fluorescence, ACh EC80 antagonist; inhibition, % at 3 µM; actives 1.3% (n = 360,000);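 active means percent inhibition above its own plate's cutoff, namely the mean of that plate's compound wells plus 3 SD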;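 further: peak over basal fluorescence ratio during 140 s after agonist addition; 0% = ACh EC80 plus DMSO and 100% = DMSO alone without agonist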
M1 PAM parental = counter-screen for M1 PAMs: effect in parental CHO-K1 cells; actives 0.02% (n = 360,000); activation, % at 3 µM; ATP EC20, Fluo-8 calcium fluorescence; 0% at ATP EC20, 100% at ATP max; AID 602247;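 active means activation above the run cutoff, the mean activation of all test compounds plus 3 SD, cut at about 40% in these data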;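 further: peak over basal fluorescence ratio in a 140 s read after ATP addition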
Starred values were filed as active, the others as inactive.

SMILES | CHO-K1 Ca ag | CHO-K1 Ca antag | M1 PAM | M1 ag | M1 antag | M1 PAM parental
O=C(Cc1coc2ccc3ccccc3c12)Nc1nccs1 | 0 | 26* | 6 | 4 | 1 | -7
O=C(Cc1ccccc1)NC(NC(=O)Cc1ccccc1)c1cccc([N+](=O)[O-])c1 | 0 | -5 | 9 | -5 | -6 | 11
O=C(CNC(=O)c1ccc(-c2ccccc2)cc1)Nc1cccc(CO)c1 | 0 | 0 | 1 | -2 | -2 | -17
COc1ccccc1CCC(=O)OCC(=O)c1c(N)n(CC(C)C)c(=O)n(C)c1=O | 17* | 14 | -14 | 1 | 31 | -7
CCC1CCCCN1CCCNC(=O)CC1Oc2ccccc2NC1=O (stereo not given) | 0 | 3 | -9 | -13 | 17 | 0
Nc1ccc(-c2nc3ccc(C(=O)O)cc3s2)cc1 | 0 | -2 | 12 | -12 | -2 | 19
N=c1c2ccccc2nc2n1CCCCC2 | 0 | 34* | -18 | -9 | 3 | -10
Cc1cc(C(=S)N2CCOCC2)c(C)n1-c1ccc(Cl)cc1 | 2 | -3 | -25 | -8 | 29* | 19
COc1cccc(CN2CCN(Cc3cc(OC)c(OC)c(OC)c3)CC2)c1OC | 1 | -8 | 10 | -4 | -14 | 11
COc1ccc(NC2=CC(c3cccc(OC)c3)N(c3ccc(OC)cc3)C2=O)cc1 (stereo not given) | 9 | 37* | -9 | 9 | 47* | 11
Cc1ccc(N(c2ncnc(N)c2[N+](=O)[O-])C2CCCCC2)cc1 | 0 | -8 | -22 | -7 | 49* | -3
CCCn1c(N)c(C(=O)CSc2nc(N)cc(=O)[nH]2)c(=O)n(C)c1=O | 1 | -13 | 7 | -3 | -10 | 7
O=C(CNCc1cccnc1)Nc1cc(C(F)(F)F)ccc1N1CCOCC1 | 1 | -9 | 2 | -3 | -7 | 17
CCC(C(=O)NCCC(C)C)n1ccc2cc(S(=O)(=O)N3CCCCC3)ccc21 (stereo not given) | 13 | 13 | -20 | 1 | 45* | -19
CN(c1ccccc1)S(=O)(=O)c1cccc(NC(=O)c2ccncc2)c1 | 15* | 4 | -11 | 3 | 23 | -1
CCN1C(=O)[C@H]2[C@@H](c3ccc(OC)cc3)N[C@]3(CCCN(Cc4ccc(Br)cc4)C3=O)[C@H]2C1=O | 1 | -19 | 13 | -2 | -12 | 9
COC(=O)c1cc(=O)nc(NN=Cc2ccc(OC)cc2)s1 | 0 | 24* | -5 | -4 | 19 | -9
CC(Sc1nc(N)cc(=O)[nH]1)C(=O)Nc1sc2c(c1C#N)CCCC2 (stereo not given) | 1 | 30* | -17 | -6 | 24 | -16
O=c1c(/C=C(\O)c2ccccc2)nc2ccccc2n1-c1ccccc1 | 3 | 1 | -9 | 22* | 19 | 13
Cc1ccc(C(=O)Oc2ccccc2N2CCOCC2)cc1 | 20* | -4 | 1 | -2 | -3 | 8
Cc1cc(=O)oc2cc(O)c(N=Nc3ccccc3)cc12 | 0 | -14 | 7 | -2 | -25 | 8
CC1CCc2sc3c(c2C1)c(=O)n(CC(=O)O)c(=O)n3Cc1ccc(Cl)cc1 (stereo not given) | 1 | -8 | 5 | -5 | -4 | 2
O=C(NC1CCCCCC1)C1CCN(C(=O)c2cccc(Cl)c2)CC1 | 0 | -1 | 7 | -2 | -3 | -18
O=C(Nc1ccc(Cl)cc1)C1CCCN(c2cnccn2)C1 (stereo not given) | 4 | -4 | 6 | -1 | -10 | -2
CCOC(=O)COc1ccc(S(=O)(=O)NCc2ccncc2)cc1 | 13 | 12 | -11 | 3 | 19* | -7
CCOC(=O)C1(C(=O)OCC)NC(=O)CC1CC (stereo not given) | 1 | -16 | 6 | 0 | -16 | 14
OC1CC2CCC(C1)N2CCCN1c2ccccc2Sc2ccc(Cl)cc21 (stereo not given) | 11 | 0 | -27 | 2 | 67* | 3
